Screening data: PubChem BioAssay, National Center for Advancing Translational Sciences (NCATS)
S2 tox: Viability Counterscreen for Primary qHTS for Inhibitors of ATXN expression; Potency, µM (highest dose often 56.7 µM), actives largely listed as cytotoxic; 400,000 compounds, 0.49% hits; S2 cells (HEK-293 line with an ATXN2-luciferase reporter) viability, CellTiter-Fluor protease fluorescence, 24 h; note: nearly all actives have a fitted effect of over 40% in size
ATXN2 expr inh: Primary qHTS for Inhibitors of ATXN expression; HEK-293 ATXN2-luciferase reporter, luminescence, 24 h; Potency, µM (series often up to 57 µM), usual class: inhibitors; 360,000 compounds, 0.72% hits; AID 1745845, 2022; note: nearly all actives have a fitted effect of over 55% in size
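ATXN2-luciferase reporter cells (luciferase flanked by upstream and downstream ATXN2 gene portions) were treated 24 h at 37 °C with compounds at up to 57 uM. SteadyGlo luminescence gave expression; GF-AFC fluorescence gave viability.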
HepG2 viability: qHTS for Inhibitors of TGF-b: Cytotox Counterscreen; HepG2 CAGA-GFP viability, ATP luminescence, 18 h; Potency, µM (titrated, usually from 46.1 µM), hits mostly cytotoxic; 410,000 compounds, 0.76% hits; AID 588856, 2011
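CellTiter-Glo luminescence gave cytotoxicity after 18 hours at 37 degrees C. The cells were HepG2 CAGA-GFP in 1% FBS DMEM, stimulated with 500 pg/mL TGF-beta after compound addition. %Activity was normalised to no-cell wells (complete cell-killing) and DMSO (no toxicity), and curves were fitted and classified.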
ALOX12 inh: Primary qHTS assay for inhibitors of human arachidonate 12S-lipoxygenase (ALOX12): Round 2. purified 12hLO, xylenol orange hydroperoxide absorbance. Potency, µM (top dose mostly 108 µM), most hits filed as inhibitors. Polyunsaturated fatty acid lipoxygenase ALOX12 (Homo sapiens), P18054. AID 1671190, 2021. 580,000 compounds, 1.1% hits
Target sequence (P18054 whole entry, looked up): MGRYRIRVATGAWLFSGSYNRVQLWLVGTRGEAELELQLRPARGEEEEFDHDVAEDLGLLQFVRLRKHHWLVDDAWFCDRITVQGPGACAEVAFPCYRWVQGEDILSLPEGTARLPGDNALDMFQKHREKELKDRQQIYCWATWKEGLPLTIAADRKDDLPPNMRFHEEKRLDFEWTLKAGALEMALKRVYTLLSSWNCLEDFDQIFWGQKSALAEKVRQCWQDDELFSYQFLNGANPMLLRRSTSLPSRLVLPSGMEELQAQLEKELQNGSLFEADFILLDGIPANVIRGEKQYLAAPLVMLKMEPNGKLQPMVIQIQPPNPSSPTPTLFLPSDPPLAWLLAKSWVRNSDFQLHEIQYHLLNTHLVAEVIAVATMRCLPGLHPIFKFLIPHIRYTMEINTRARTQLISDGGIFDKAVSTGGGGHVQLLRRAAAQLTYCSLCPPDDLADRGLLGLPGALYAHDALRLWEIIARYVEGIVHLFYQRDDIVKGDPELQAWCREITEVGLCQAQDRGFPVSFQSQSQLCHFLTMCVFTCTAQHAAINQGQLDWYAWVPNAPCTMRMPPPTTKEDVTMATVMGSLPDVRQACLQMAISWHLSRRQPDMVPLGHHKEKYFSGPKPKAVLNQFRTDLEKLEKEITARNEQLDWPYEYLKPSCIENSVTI
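Purified human 12hLO at 150 nM in 25 mM Hepes, 0.01% Triton X-100, pH 7.0, preincubated 15 min at room temperature with compound. Reaction started with 40 uM arachidonic acid, 30 min at room temperature. Hydroperoxide measured by Fe-xylenol orange, 573/405 nm absorbance ratio.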
TGFb inhibitor: qHTS for Inhibitors of TGF-b; AID 588855, 2011; 410,000 compounds, 1.2% hits; Potency, µM (top dose mostly 46.1 µM), hits mostly inhibitors; HepG2 CAGA-GFP TGF-b/SMAD3 reporter, GFP fluorescence, 18 h; TGF-beta stimulated, 500 pg/mL final; note: nearly all actives have a fitted effect of over 65% in size
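Cell-based qHTS in HEPG2 carrying a CAGA-GFP Smad reporter; compounds added before 500 pg/mL final TGF-beta, 18 h incubation at 37 degrees C, GFP fluorescence quantified per cell by imaging cytometry.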
Each line names hits and unclear results; the compound was inactive in the other large screens. Only some compounds are listed: those with a hit (about 2.7% of all), similar ones and a draw of the others. Calls come from the whole dose curve; as a rule, active = well fitted curve in the direction sought with a large enough effect; inconclusive = small, poorly fitted or top-dose-only effect, or another doubt; inactive = no such curve, though single readings can be large; an effect the other way counts as inactive or inconclusive.

CCOc1ccc(C(=O)c2cn(Cc3ccc(Cl)cc3)c3cc(OC)c(OC)cc3c2=O)cc1	S2 tox 16µM, TGFb inhibitor inconclusive
Cc1ccc(SCC(=O)OCC(=O)N(CC(C)C)c2c(N)n(Cc3ccccc3)c(=O)[nH]c2=O)cc1C	ALOX12 inh inconclusive, TGFb inhibitor 17.8µM
Cc1cc(C)cc(-n2ccn3c(SCC(=O)c4ccc(Br)cc4)nnc3c2=O)c1	none (no result: S2 tox, ATXN2 expr inh, HepG2 viability, TGFb inhibitor)
Cc1ccc(C)c(N=Nc2ccc(O)c3ncccc23)c1	S2 tox inconclusive, ATXN2 expr inh inconclusive, ALOX12 inh inconclusive
N#C/C(=C\c1ccc(O)c(O)c1)S(=O)(=O)c1ccccc1	ALOX12 inh 3.16µM
CCc1ccc2nc(/N=C(\N)NC(=O)c3ccccc3N)nc(C)c2c1	none (no result: S2 tox, ATXN2 expr inh, HepG2 viability, TGFb inhibitor)
Cc1ccc(C(c2cccc([N+](=O)[O-])c2)c2ccc(C)s2)s1	none (no result: S2 tox, ATXN2 expr inh, HepG2 viability, TGFb inhibitor)
OC(C#CCN1CCCCC1)(c1ccccc1)c1ccccc1	none
COc1cc(/C=C2\SC(c3ccc(C)cc3)=NC2=O)ccc1O	ATXN2 expr inh inconclusive, ALOX12 inh 6.31µM
CCCOc1cccc(C(=O)NC(=S)Nc2ccccc2)c1	ALOX12 inh 15.8µM
O=C(O)CCCn1c(=S)[nH]c2c(sc3ccc([N+](=O)[O-])cc32)c1=O	ALOX12 inh 17.8µM
CCCCNC(=O)c1cc2c(-c3ccc(Cl)cc3)nn(C)c2s1	none
Cc1cccc2sc(NNC(=O)c3ccc(S(=O)(=O)N4CCc5ccccc5C4)cc3)nc12	S2 tox inconclusive, ATXN2 expr inh inconclusive, ALOX12 inh inconclusive, TGFb inhibitor 11µM
COc1ccccc1-c1ccc2c(c1)C(C)(Cc1ccc(Cl)c(Cl)c1)C(=O)N2 (configuration not stated)	S2 tox inconclusive, ATXN2 expr inh inconclusive, TGFb inhibitor 14µM
COC(=O)c1ccc(C(=O)Oc2ccc3c(c2)CCC3)cc1	none (no result: S2 tox, ATXN2 expr inh, HepG2 viability, TGFb inhibitor)
O=C(NCCCN1CCN(c2ccccc2)CC1)c1ccc2nc(Cc3ccccc3)oc2c1	ALOX12 inh inconclusive, TGFb inhibitor inconclusive (no result: S2 tox, ATXN2 expr inh)
O=C1c2ccccc2C(=O)N1/N=C/c1ccc(O)c(O)c1	ALOX12 inh 22.4µM
Cc1cc(C)nc(N(C#N)CC(=O)c2ccccc2)n1	S2 tox inconclusive
O=C(c1cc(F)cc(F)c1)N1CCOc2ccccc21	none (no result: S2 tox, ATXN2 expr inh, HepG2 viability, TGFb inhibitor)
COc1ccc(CNC(=S)N/N=C(/C)c2ccccc2)cc1	ALOX12 inh inconclusive
O=C(CSc1ccccc1C(=O)Nc1ccc2[nH]c(=O)[nH]c2c1)NCc1ccco1	none (no result: S2 tox, ATXN2 expr inh, HepG2 viability, TGFb inhibitor)
O=C(CCCCCCCC(=O)Nc1ccc(C(=O)c2ccccc2)cc1)Nc1ccc(C(=O)c2ccccc2)cc1	ALOX12 inh 40µM (no result: S2 tox, ATXN2 expr inh, HepG2 viability, TGFb inhibitor)
CCOC(=O)C1C(C(=O)OC)=C(c2ccc(OC)cc2)c2ccc(OC)cc2N1S(=O)(=O)C(F)(F)F (configuration not stated)	TGFb inhibitor inconclusive (no result: ALOX12 inh)
CCc1ccc(C(=O)CN(C#N)c2nc(C)cc(C)n2)cc1	S2 tox inconclusive, HepG2 viability 11.2µM, TGFb inhibitor inconclusive
NC1=C(Cl)C(=O)c2ccccc2C1=O	S2 tox inconclusive, ATXN2 expr inh inconclusive, HepG2 viability 5.6µM, ALOX12 inh inconclusive, TGFb inhibitor inconclusive
COCCN1C(=O)c2ccccc2C(C(=O)Nc2ccccc2)C12CCCC2 (configuration not stated)	none (no result: S2 tox, ATXN2 expr inh, HepG2 viability, TGFb inhibitor)
Cc1ccc2[nH]cc(C(c3ccccc3)c3ccc(C)s3)c2c1 (configuration not stated)	S2 tox inconclusive, ATXN2 expr inh inconclusive, HepG2 viability 11.2µM, ALOX12 inh inconclusive, TGFb inhibitor 12.6µM
COc1ccc(CCCNC(=O)C2Cc3c(-c4ccccc4)ccnc3O2)cc1 (configuration not stated)	S2 tox 18µM, ATXN2 expr inh inconclusive, TGFb inhibitor inconclusive
COc1ccc(C2C3C=CCCC3(C)C(=O)N2Cc2ccccc2)cc1Cl (configuration not stated)	TGFb inhibitor 14µM (no result: S2 tox, ATXN2 expr inh, ALOX12 inh)
